# Test results from the supplement of paper PMC10849652.
# About 7,900 targets were measured; listed, in parts, are those with a hit and a random draw of the rest. About 0.6% of all pairs of compound and target were hits. A number with no mark means an inactive call.
# Columns and labels:
# Assay in all cases: log2 fold change, soluble protein after heating vs DMSO (PISA); higher = thermal stabilisation; K562 cells, 10 uM, 30 min; active = over 0.2 and 3.5 SD of the protein, either way, in both replicates (recomputed)
# erlotinib = compound: C#Cc1cccc(Nc2ncnc3cc(OCCOC)c(OCCOC)cc23)c1 [erlotinib]
# Procedure, shortened: (§1)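 K562 cells at 2×10^6 cells/mL were exposed to 10 μM compound for 30 min, then aliquots were heated for 3 min across 48°C-58°C, pooled, and extracted in PBS containing 0.5% NP-40 at 4°C. The supernatant after 21,000xg for 90 min was taken as soluble protein and measured by TMTpro 16plex LC-MS/MS with channel sums equalised. Thermal stability is reported relative to control samples, with values from duplicates. Fold changes are given on a log2 scale.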
# [1] = compound: C/C(=N\NC(=O)C1=CC(=CC=C1)S(=O)(=O)N2CCOCC2)/C3=C(C=CC(=C3)Cl)O
# Procedure, shortened: as §1
# [2] = compound: C1=CC(=C(C=C1Cl)C2=NC3=NC=CN=C3C(=N2)NC4=CC=NC=C4)F
# Procedure, shortened: as §1
# [3] = compound: C1=CC(=CC=C1C2=NC3=C(N2)C=C(C=C3)C(=O)N)OC4=CC=C(C=C4)Cl
# Procedure, shortened: as §1
# [4] = compound: C1=CC2=C(C=CC(=C2)/C=C\3/C(=O)NC(=NCC4=CC=CS4)S3)N=C1
# Procedure, shortened: as §1
# [5] = compound: C1=CC2=NC=CN=C2C=C1/C=C/3\C(=O)NC(=O)S3
# Procedure, shortened: as §1
# [6] = compound: C1=CC=C(C=C1)C2=NC(=C(N2)C3=CC=NC=C3)C4=CC(=C(C=C4)Cl)O
# Procedure, shortened: as §1
# [7] = compound: C1=CC=C2C(=C1)C3=NNC4=CC=CC(=C43)C2=O
# Procedure, shortened: as §1
# [8] = compound: C1CCN(C1)C(=O)NC2=CC=CC(=C2)NC3=NC=C(C(=N3)NCCC4=CN=CN4)Br
# Procedure, shortened: as §1
# [9] = compound: C1CN(CCC1(CC2=CC=C(C=C2)Cl)N)C3=NC=NC4=C3C=CN4
# Procedure, shortened: as §1
# IRAK-1-4 Inhibitor I = compound: C1COCCN1CCN2C3=CC=CC=C3N=C2NC(=O)C4=CC(=CC=C4)[N+](=O)[O-] [IRAK-1-4 Inhibitor I]
# Procedure, shortened: as §1
# ibrutinib = compound: C=CC(=O)N1CCC[C@@H](n2nc(-c3ccc(Oc4ccccc4)cc3)c3c(N)ncnc32)C1 [ibrutinib]
# Procedure, shortened: as §1
# [10] = compound: CC(=O)c1cnc2ccc(-c3cc(Cl)c(O)c(Cl)c3)nc2c1N[C@H]1CC[C@H](CN(C)C)CC1
# Procedure, shortened: as §1
# ralimetinib = compound: CC(C)(C)Cn1c(N)nc2ccc(-c3[nH]c(C(C)(C)C)nc3-c3ccc(F)cc3)nc21 [ralimetinib]
# Procedure, shortened: as §1
# [11] = compound: CC(C)(O)CC(=O)NCCn1ccc2ncnc(Nc3ccc(Oc4cccc(C(F)(F)F)c4)c(Cl)c3)c21
# Procedure, shortened: as §1
# [12] = compound: CC(C)C1=C2N=C(C=C(N2N=C1)NCC3=CC=CC=C3)NCCCCCCN
# Procedure, shortened: as §1
# [13] = compound: CC(C)C[C@@H](C=O)NC(=O)[C@H](CC(C)C)NC(=O)[C@H](CC(C)C)NC(=O)OCc1ccccc1
# Procedure, shortened: as §1
# pinometostat = compound: CC(C)N(C[C@H]1O[C@@H](n2cnc3c(N)ncnc32)[C@H](O)[C@@H]1O)[C@H]1C[C@@H](CCc2nc3cc(C(C)(C)C)ccc3[nH]2)C1 [pinometostat]
# Procedure, shortened: as §1
# [14] = compound: CC1=C(C(CC(=O)N1)C2=CC=C(C=C2)C(F)(F)F)C(=O)NC3=C(C=C4C(=C3)C=NN4)F
# Procedure, shortened: as §1
# [15] = compound: CC1=C(C2=C(C=C1)C(=O)C3=CC=CC=C3N2CCCN)C
# Procedure, shortened: as §1
# UniProt P00966, sequence (P00966 whole entry, looked up): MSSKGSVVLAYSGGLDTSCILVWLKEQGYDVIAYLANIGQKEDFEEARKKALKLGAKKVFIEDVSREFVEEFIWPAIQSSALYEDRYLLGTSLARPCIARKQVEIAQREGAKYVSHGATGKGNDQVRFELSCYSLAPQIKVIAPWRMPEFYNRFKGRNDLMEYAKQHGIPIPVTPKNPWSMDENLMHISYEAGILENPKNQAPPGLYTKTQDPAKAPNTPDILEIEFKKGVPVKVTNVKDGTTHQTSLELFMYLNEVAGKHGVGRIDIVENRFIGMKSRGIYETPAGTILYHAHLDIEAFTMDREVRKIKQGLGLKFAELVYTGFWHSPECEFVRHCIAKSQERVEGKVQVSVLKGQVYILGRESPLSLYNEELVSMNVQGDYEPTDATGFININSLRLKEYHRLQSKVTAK
# UniProt Q9NUQ2, sequence (Q9NUQ2 whole entry, looked up): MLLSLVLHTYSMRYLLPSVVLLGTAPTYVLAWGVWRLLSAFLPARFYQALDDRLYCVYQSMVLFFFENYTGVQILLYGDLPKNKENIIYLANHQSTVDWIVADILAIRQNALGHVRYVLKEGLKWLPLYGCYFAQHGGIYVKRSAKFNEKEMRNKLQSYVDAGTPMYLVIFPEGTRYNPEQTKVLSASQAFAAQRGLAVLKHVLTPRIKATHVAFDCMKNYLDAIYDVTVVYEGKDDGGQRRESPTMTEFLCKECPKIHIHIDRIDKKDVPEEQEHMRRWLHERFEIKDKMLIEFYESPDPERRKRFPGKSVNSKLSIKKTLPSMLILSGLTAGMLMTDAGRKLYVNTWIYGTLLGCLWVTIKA
# UniProt Q9UEY8, sequence (Q9UEY8 whole entry, looked up): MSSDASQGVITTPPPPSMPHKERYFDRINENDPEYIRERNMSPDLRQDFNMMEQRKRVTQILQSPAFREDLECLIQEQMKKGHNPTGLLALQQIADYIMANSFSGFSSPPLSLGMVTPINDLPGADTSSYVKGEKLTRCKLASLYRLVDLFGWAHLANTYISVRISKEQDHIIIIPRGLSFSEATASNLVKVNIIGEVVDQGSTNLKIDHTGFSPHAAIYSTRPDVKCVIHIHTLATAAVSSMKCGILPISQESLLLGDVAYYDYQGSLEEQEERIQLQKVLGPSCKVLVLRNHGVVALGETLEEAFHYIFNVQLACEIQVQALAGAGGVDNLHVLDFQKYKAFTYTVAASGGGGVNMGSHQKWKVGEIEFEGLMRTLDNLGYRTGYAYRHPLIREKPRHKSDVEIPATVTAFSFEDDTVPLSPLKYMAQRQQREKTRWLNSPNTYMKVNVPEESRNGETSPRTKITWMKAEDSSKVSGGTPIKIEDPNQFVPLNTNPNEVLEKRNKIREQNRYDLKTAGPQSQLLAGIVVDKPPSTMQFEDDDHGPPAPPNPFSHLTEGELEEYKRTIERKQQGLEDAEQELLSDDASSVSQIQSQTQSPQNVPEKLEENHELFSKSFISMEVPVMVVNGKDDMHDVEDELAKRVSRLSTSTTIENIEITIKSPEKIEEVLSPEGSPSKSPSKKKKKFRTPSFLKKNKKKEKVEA
# UniProt Q9UNA0, sequence (Q9UNA0 whole entry, looked up): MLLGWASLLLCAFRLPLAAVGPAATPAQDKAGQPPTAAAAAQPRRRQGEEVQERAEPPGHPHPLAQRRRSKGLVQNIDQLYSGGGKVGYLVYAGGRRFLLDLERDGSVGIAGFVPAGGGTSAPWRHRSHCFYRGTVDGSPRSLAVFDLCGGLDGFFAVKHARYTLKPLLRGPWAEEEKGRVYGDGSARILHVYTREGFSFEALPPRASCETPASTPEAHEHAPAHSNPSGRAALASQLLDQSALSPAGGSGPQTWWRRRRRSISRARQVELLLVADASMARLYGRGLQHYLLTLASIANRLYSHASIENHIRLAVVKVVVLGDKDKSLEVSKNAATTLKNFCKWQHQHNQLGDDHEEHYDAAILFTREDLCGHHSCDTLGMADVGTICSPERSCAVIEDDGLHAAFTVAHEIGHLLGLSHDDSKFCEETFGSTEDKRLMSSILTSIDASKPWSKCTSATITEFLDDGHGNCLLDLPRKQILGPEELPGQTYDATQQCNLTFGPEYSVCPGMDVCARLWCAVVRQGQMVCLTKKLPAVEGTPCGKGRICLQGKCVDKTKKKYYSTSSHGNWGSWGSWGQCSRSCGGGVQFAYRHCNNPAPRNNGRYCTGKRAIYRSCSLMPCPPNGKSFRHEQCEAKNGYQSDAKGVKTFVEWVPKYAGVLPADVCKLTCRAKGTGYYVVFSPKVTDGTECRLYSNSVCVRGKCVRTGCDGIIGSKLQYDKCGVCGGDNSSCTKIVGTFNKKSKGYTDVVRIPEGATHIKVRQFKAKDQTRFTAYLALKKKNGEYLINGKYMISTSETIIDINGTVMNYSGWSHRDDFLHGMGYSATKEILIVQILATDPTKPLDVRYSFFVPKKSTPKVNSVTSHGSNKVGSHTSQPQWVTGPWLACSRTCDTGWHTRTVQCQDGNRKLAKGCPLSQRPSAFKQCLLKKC
# UniProt Q96BI3, sequence (Q96BI3 whole entry, looked up): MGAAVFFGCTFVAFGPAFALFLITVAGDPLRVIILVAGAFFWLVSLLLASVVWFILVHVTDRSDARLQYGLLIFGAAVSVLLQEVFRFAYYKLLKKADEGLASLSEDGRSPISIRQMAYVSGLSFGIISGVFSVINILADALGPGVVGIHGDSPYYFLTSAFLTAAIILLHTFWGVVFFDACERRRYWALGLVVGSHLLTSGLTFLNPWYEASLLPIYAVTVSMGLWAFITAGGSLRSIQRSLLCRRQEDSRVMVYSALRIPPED
# UniProt Q7Z591, sequence (Q7Z591 whole entry, looked up): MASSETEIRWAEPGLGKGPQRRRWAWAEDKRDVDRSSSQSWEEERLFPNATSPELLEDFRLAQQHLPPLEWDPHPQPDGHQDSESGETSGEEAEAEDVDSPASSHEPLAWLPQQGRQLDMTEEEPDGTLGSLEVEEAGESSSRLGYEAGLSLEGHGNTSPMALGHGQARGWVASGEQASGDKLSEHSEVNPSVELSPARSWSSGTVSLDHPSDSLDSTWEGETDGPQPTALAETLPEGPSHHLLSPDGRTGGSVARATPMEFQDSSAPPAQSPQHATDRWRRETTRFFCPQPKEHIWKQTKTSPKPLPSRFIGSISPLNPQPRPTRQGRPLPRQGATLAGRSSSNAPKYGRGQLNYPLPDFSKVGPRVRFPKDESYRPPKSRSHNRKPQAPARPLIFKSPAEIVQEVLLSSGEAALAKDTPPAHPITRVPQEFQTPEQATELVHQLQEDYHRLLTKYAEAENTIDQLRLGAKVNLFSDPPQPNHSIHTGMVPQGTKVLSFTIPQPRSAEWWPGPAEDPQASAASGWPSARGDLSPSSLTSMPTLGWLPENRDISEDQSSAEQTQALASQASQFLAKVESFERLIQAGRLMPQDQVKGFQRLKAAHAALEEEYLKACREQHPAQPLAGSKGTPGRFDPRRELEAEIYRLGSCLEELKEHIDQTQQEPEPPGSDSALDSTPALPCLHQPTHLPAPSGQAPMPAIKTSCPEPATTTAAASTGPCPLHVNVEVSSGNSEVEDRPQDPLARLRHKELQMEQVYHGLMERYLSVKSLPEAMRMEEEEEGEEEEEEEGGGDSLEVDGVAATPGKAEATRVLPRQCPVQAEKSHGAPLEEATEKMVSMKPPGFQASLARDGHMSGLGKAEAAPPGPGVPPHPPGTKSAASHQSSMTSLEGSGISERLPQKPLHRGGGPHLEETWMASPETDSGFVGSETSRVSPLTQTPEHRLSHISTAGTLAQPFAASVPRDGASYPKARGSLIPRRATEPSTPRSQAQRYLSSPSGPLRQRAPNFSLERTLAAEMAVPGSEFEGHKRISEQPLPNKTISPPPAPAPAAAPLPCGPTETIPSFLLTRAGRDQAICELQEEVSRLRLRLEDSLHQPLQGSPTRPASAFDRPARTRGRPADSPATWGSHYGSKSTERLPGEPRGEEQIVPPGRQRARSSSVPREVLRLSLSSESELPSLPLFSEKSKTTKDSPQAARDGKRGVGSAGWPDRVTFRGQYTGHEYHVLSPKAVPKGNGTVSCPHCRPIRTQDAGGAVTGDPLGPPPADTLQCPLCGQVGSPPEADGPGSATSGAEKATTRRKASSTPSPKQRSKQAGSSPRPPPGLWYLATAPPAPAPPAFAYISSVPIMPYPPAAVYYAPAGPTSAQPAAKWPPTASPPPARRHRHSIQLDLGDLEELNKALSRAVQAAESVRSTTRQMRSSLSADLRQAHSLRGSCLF
# UniProt Q9UNK9, sequence (Q9UNK9 whole entry, looked up): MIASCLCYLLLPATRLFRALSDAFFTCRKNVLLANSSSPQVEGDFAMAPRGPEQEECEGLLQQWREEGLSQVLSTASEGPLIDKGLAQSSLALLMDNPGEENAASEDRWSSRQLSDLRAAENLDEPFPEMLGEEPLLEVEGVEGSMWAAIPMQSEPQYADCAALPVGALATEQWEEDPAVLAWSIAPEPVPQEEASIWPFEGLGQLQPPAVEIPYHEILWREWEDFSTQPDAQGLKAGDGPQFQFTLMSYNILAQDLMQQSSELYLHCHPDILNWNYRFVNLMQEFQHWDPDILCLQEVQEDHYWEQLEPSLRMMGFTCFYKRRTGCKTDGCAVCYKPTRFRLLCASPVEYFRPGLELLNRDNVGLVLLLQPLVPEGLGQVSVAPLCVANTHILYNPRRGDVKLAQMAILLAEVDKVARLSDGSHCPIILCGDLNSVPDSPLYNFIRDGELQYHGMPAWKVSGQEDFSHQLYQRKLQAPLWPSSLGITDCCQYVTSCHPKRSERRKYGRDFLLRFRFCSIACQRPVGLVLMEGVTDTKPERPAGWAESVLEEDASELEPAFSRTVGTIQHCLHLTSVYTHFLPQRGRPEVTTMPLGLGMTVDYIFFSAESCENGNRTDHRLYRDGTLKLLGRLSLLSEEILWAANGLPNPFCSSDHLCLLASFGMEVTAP
# UniProt P40617, sequence (P40617 whole entry, looked up): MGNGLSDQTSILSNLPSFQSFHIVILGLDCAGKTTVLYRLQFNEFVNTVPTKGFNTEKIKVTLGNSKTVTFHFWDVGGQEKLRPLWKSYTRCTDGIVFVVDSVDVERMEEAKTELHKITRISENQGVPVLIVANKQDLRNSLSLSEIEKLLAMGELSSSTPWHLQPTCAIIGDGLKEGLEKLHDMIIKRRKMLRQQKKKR
Target,log2 fold change (erlotinib),log2 fold change [1],log2 fold change [2],log2 fold change [3],log2 fold change [4],log2 fold change [5],log2 fold change [6],log2 fold change [7],log2 fold change [8],log2 fold change [9],log2 fold change (IRAK-1-4 Inhibitor I),log2 fold change (ibrutinib),log2 fold change [10],log2 fold change (ralimetinib),log2 fold change [11],log2 fold change [12],log2 fold change [13],log2 fold change (pinometostat),log2 fold change [14],log2 fold change [15]
AGRN (UniProt O00468),0.064,-0.013,-0.039,-0.125,0.071,-0.048,0.366 (active),0.024,-0.091,0.05,-0.205,0.09,-0.025,0.125,-0.022,0.156,-0.066,-0.005,0.078,0.014
BTBD6 (UniProt Q96KE9),0.407,-0.706 (active),0.165,-0.188,0.016,-0.057,0.3,0.081,-0.19,0.185,–,0.136,0.145,0.201,-0.008,0.296,0.025,–,0.068,0.005
ALKBH4 (UniProt Q9NXW9),0.067,0.084,0.018,0.078,0.106,-0.129,0.032,-0.006,-0.074,0.091,0.009,-0.126,-0.07,0.017,-0.12,-0.086,-0.033,-0.065,–,-0.11
AFDN isoform 1 (UniProt P55196),-0.008,0.072,0.002,-0.003,-0.136,-0.018,-0.082,-0.005,–,–,-0.046,-0.015,-0.102,-0.12,-0.048,-0.001,0.002,-0.072,–,–
AGPAT5 (UniProt Q9NUQ2),0.042,-0.019,-0.003,0.014,0.009,0.048,0.07,-0.001,-0.017,0.079,0.047,0.003,0.062,-0.037,0.03,-0.163,0.002,0.007,-0.001,0.021
ATP1A1 (UniProt P05023),0.003,0.02,0.017,-0.012,-0.036,0.012,-0.017,-0.032,-0.015,0.057,0.071,0.03,0.007,-0.029,-0.006,0.182,-0.002,-0.006,0.001,0.009
AP4S1 (UniProt Q9Y587),-0.014,-0.013,-0.015,0.078,-0.456 (active),0,–,-0.111,–,–,-0.061,-0.12,0.008,–,-0.079,0,–,-0.145,0.027,–
ASS1 (UniProt P00966),0.059,0.301 (active),-0.05,0.008,-0.003,0.036,0.012,0.118,0.103,-0.037,–,0.05,-0.155,-0.022,-0.064,-0.122,0.006,–,-0.071,-0.021
BSCL2 isoform 4 (UniProt Q96G97),-0.024,0.088,-0.016,0.052,0.06,-0.012,–,-0.045,0.045,-0.001,–,0.069,-0.109,–,0.003,-0.219,–,–,-0.122,0.023
ACTBL2 (UniProt Q562R1),-0.247,-0.805,0.093,0.025,-0.419,-0.215,0.047,0.147,–,–,–,0,-0.156,0.351,0.132,0.372,0.195,–,0.406,–
APAF1 (UniProt O14727),0.207,0.066,-0.073,0.141,0.016,–,0.037,0.011,–,–,0.001,–,-0.153,-0.07,-0.08,-0.156,0.135,0.066,0.047,–
ADAMTS5 (UniProt Q9UNA0),0.186,-0.518 (active),–,-0.124,0.171,0.012,0.072,0.043,-0.06,0.113,0.064,0.127,0.036,0.141,–,0.088,-0.009,-0.03,-0.015,0.025
ATP6V0A1 (UniProt Q93050),–,–,–,–,–,0.187,–,–,–,–,–,0.047,–,–,–,–,–,–,–,–
ADPRH (UniProt P54922),-0.021,–,-0.047,-0.047,–,0.008,-0.011,–,0.141,-0.065,0.056,0.001,–,-0.003,-0.084,0.107,-0.033,0.021,-0.032,0.037
ANGEL1 (UniProt Q9UNK9),–,–,–,–,–,0.161,-0.107,–,-0.149,0.092,-0.042,0.062,–,0.332,–,–,0.207,-0.019,–,0.074
AKNA (UniProt Q7Z591),-0.147,–,–,0.195,–,–,–,–,–,–,–,–,–,–,–,-0.659 (active),–,–,–,–
ARFIP1 isoform 2 (UniProt P53367),0.106,–,-0.064,-0.051,–,-0.06,–,–,–,–,-0.051,-0.055,–,–,-0.186,-0.048,–,0.043,0.029,–
BRD3 (UniProt Q15059),-0.282,-0.072,–,0.061,-0.021,0.071,0.128,0.059,-0.163,-0.024,0.163,0.037,-0.032,-0.136,–,0.152,-0.065,0.143,0.026,0.162
APH1A (UniProt Q96BI3),0,-0.046,–,0.052,0.073,0.048,–,-0.09,-0.188,0.071,0.021,0.036,-0.076,–,–,-0.047,–,-0.056,0.028,-0.03
ARL4A (UniProt P40617),–,0.009,–,–,0.35,-0.053,–,0.047,–,–,–,0.143,-0.295,–,–,–,–,–,–,–
ADD2 isoform 9 (UniProt P35612),–,–,–,–,–,-0.025,0.203,–,–,–,–,-0.098,–,0.145,–,–,-0.103,–,–,–
ADD3 isoform 2 (UniProt Q9UEY8),–,0.171,-0.049,–,0.057,–,0.009,0.047,-0.016,0.034,0.008,–,-0.433,-0.015,0.005,–,0.009,0.108,–,-0.063
